Measurements taken from publication PMC4336329 (PLoS ONE, 2015).
Among all 310,000 compounds or so, about 14,000 (4.5%) showed an effect of 50% or more. Effects have a minus sign here. The full list was thinned out, with strong results kept by preference.

Target: human ether-à-go-go-related gene (hERG) potassium channel (human, UniProt Q12809)
Assay: primary screen, population patch clamp on CHO cells stably expressing hERG; higher = less effect of the substance
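Also: peak tail current of the secondary pulse compared with the same well before compound.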

human ether-à-go-go-related gene (hERG) potassium channel, sequence (Q12809 whole entry, looked up): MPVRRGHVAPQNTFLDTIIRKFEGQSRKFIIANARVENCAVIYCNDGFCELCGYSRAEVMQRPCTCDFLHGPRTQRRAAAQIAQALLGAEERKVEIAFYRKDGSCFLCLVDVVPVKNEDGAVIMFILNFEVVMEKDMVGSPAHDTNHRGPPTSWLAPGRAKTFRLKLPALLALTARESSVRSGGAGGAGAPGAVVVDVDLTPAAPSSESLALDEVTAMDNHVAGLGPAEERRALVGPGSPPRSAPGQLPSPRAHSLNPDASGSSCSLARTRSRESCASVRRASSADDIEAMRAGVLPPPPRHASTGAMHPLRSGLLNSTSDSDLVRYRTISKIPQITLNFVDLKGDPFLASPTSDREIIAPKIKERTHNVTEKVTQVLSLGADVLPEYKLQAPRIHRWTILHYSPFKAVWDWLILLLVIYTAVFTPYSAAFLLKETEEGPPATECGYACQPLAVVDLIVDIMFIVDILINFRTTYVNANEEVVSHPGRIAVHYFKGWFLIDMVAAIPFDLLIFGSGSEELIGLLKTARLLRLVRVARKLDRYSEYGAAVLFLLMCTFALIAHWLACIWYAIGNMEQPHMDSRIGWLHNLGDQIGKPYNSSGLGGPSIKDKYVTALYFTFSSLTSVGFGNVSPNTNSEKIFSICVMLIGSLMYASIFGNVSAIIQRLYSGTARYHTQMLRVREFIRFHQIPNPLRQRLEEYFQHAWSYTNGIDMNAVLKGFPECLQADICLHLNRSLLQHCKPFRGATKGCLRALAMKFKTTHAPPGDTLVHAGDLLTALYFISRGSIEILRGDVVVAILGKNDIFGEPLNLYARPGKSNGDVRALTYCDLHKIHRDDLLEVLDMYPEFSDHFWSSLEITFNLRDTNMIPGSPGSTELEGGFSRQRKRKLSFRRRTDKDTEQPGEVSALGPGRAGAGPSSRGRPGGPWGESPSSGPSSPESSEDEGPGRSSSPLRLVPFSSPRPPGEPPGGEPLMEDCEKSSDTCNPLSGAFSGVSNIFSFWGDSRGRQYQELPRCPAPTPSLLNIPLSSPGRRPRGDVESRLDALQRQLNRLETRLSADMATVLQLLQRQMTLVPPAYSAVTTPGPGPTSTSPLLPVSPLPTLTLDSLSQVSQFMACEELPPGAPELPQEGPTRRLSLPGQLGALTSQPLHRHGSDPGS

Compared with COc1ccc(C)cc1S(=O)(=O)Nc1cc(Cl)ccc1Cl, CN(C)C1(CNC(=O)c2ccc(NS(=O)(=O)c3ccc(Cl)c(Cl)c3)cc2)CCCCC1 is lower in “hERG current change (%, negative = inhibition) at 10uM” value: 7.53% for the first, -74.1% for the second.

First: CCOC(=O)c1cccc(NC(=O)c2cccs2)c1
Second: CCn1c(CCNC(=O)c2cccs2)nnc1SCC(=O)Nc1cccc(Cl)c1
The “hERG current change (%, negative = inhibition) at 10uM” value of the first is higher: -13.1% for the first, -64.5% for the second.

Going from CCCCc1cc(C(=O)Cc2ccccn2)c(O)cc1O to Cc1ccc(N(CC(=O)NC2CCCC2)C(=O)CCCC(=O)Nc2ccccn2)cc1C, the “hERG current change (%, negative = inhibition) at 10uM” value falls from 16.9% to 2.86%.

Going from O=C(NCc1cccnc1)Nc1ccc(Cl)c(Cl)c1 to CN(C)CCNC(=O)Nc1ccc(Cl)c(Cl)c1, the “hERG current change (%, negative = inhibition) at 10uM” value falls from -0.174% to -23.4%.

Compared with COc1ccc(CN2CC(=O)N3[C@H]4c5ccccc5OC[C@@H]4[C@H](c4ccccc4)[C@]3(C)C2=O)cc1, COc1ccccc1CN(C)C(=O)c1cc(-c2cccs2)nc2ccccc12 is lower in “hERG current change (%, negative = inhibition) at 10uM” value: 15.3% for the first, 4.13% for the second.

Compared with COc1ccccc1OCCOc1ccc(/C=C2\C(=N)N3N=C(S(C)(=O)=O)SC3=NC2=O)cc1, CCc1ccc(-c2nc(C(N)=O)c3[nH]c(=O)n(-c4ccccc4OC)c3n2)cc1 is lower in “hERG current change (%, negative = inhibition) at 10uM” value: 12% for the first, -0.102% for the second.

First: CCN(CC)CCn1c2c(c(SCC(=O)Nc3cccc4ccccc34)nc1=O)CCC2
Second: CN(C)CCn1c2c(c(SCC(=O)Nc3cccc4ccccc34)nc1=O)CCC2
The “hERG current change (%, negative = inhibition) at 10uM” value of the first is lower: -62.7% for the first, -13.6% for the second.

First: CN=C(NC(=O)Nc1c(C)cccc1C)NC(=O)Nc1c(C)cccc1C
Second: CC(=O)Nc1ccc(NC(=O)C(C)OC(=O)CCCc2c[nH]c3ccccc23)cc1 (stereo not drawn)
The “hERG current change (%, negative = inhibition) at 10uM” value of the first is lower: 3.97% for the first, 7.68% for the second.

Compared with COc1ccccc1CN(C)C(=O)c1cc(-c2cc(OC)c(OC)c(OC)c2)nc2ccccc12, COc1ccccc1CN(C)C(=O)c1cc(C)nc2ccccc12 is lower in “hERG current change (%, negative = inhibition) at 10uM” value: 12.9% for the first, -65.1% for the second.

First: CN(C)C(=S)NC1(C)CCS(=O)(=O)C1 (stereo not drawn)
Second: CN(C)C1(CNC(=O)Nc2ccccc2)CCCCC1
The “hERG current change (%, negative = inhibition) at 10uM” value of the first is higher: 6.89% for the first, -3.27% for the second.

First: O=C(N/N=C/c1ccc(O)c(O)c1)NC12CC3CC(CC(C3)C1)C2
Second: COc1cc(/C=N/NC(=O)NC23CC4CC(CC(C4)C2)C3)ccc1O
The “hERG current change (%, negative = inhibition) at 10uM” value of the first is higher: -11.8% for the first, -34.3% for the second.

Going from COc1cc(/C=N/NC(=O)NC23CC4CC(CC(C4)C2)C3)ccc1OCC(N)=O to CCOc1ccc(/C=N/NC(=O)NC23CC4CC(CC(C4)C2)C3)cc1O, the “hERG current change (%, negative = inhibition) at 10uM” value rises from -57% to -10.9%.

Compared with O=C(N/N=C/c1ccncc1)NC12CC3CC(CC(C3)C1)C2, O=C(N/N=C/c1ccc(O)cc1)NC12CC3CC(CC(C3)C1)C2 is lower in “hERG current change (%, negative = inhibition) at 10uM” value: -26.6% for the first, -55.7% for the second.

Compared with O=C(Nc1nc(-c2ccco2)c(-c2ccco2)s1)c1cnccn1, Cc1cc(NC(=O)c2cc(-c3ccco3)on2)n(-c2ccccc2)n1 is lower in “hERG current change (%, negative = inhibition) at 10uM” value: 3.8% for the first, -0.313% for the second.

Compared with CCOC(=O)C1=C(COC(=O)COc2ccc(C(=O)CC)cc2)NC(=O)NC1C (stereo not drawn), CCn1c(CCNC(=O)c2cccs2)nnc1SCC(=O)c1ccc(OC)cc1 is higher in “hERG current change (%, negative = inhibition) at 10uM” value: -25.5% for the first, 7.05% for the second.

First: O=C1N/C(=N\N=C\c2cccs2)SC1Cc1ccc(Cl)c(Cl)c1 (stereo not drawn)
Second: O=C(NCc1cccs1)c1cnc(Cl)c(Cl)c1
The “hERG current change (%, negative = inhibition) at 10uM” value of the first is higher: 16.1% for the first, 11.7% for the second.

First: Cc1cccc(COc2ncnc3nc[nH]c23)c1
Second: CCN(CC)C(=O)CSc1ncnc2c1cnn2Cc1ccccc1
The “hERG current change (%, negative = inhibition) at 10uM” value of the first is higher: -6.73% for the first, -19.9% for the second.

Going from CN(C)C1(CNC(=O)Nc2ccc(Cl)c(Cl)c2)CCCCC1 to Cc1ccc(NS(=O)(=O)c2cccc(C(=O)NCC3(N(C)C)CCCCC3)c2)cc1, the “hERG current change (%, negative = inhibition) at 10uM” value rises from -50.1% to -22.4%.

Compared with CCOc1ccc(NS(=O)(=O)c2ccc(C(=O)NCC3(N(C)C)CCCCC3)cc2)cc1, COc1ccc(NS(=O)(=O)c2cccc(C(=O)NCC3(N(C)C)CCCCC3)c2)cc1 is lower in “hERG current change (%, negative = inhibition) at 10uM” value: -8.13% for the first, -40.6% for the second.

First: CN(C)C1(CNC(=O)c2cccc(S(=O)(=O)Nc3ccc(Br)cc3)c2)CCCCC1
Second: Cc1cc(S(=O)(=O)Nc2ccc(C(=O)NCC3(N(C)C)CCCCC3)cc2)ccc1F
The “hERG current change (%, negative = inhibition) at 10uM” value of the first is lower: -66.7% for the first, -49.2% for the second.

First: Cc1ccc(CNC(=O)c2ccc(Br)o2)cc1
Second: Cn1c(CNC(=O)c2cccs2)nnc1SCC(=O)Nc1ccc(Cl)cc1
The “hERG current change (%, negative = inhibition) at 10uM” value of the first is higher: -18% for the first, -35.4% for the second.

First: O=C(NC1CCCC1)C1CCCN(S(=O)(=O)c2cnc[nH]2)C1 (stereo not drawn)
Second: O=C(NC1CCCCCCC1)c1ccccc1O
The “hERG current change (%, negative = inhibition) at 10uM” value of the first is higher: 15.3% for the first, -6.11% for the second.

First: CC1=Nc2ccccc2N=C(NC(=O)CSC(=S)N2CCN(C)CC2)C1c1ccccc1 (stereo not drawn)
Second: Cn1c(=O)c2c(nc(CN3CCN(c4ccccc4)CC3)n2CCc2ccccc2)n(C)c1=O
The “hERG current change (%, negative = inhibition) at 10uM” value of the first is higher: -24.2% for the first, -33.7% for the second.

First: COc1ccc2c(Cl)c(C(=O)NN)sc2c1
Second: CCc1nnc(NC(=O)CSc2nnc(CNc3ccc(OC)cc3)n2CC)s1
The “hERG current change (%, negative = inhibition) at 10uM” value of the first is lower: 7.88% for the first, 13.1% for the second.

Going from O=[N+]([O-])c1ccc(CSc2nnc(SCc3ccc(Cl)cc3)s2)cc1 to CCn1c(CNC(=O)c2cccs2)nnc1SCC(=O)Nc1ccc(Cl)cc1, the “hERG current change (%, negative = inhibition) at 10uM” value falls from 16.8% to -57.5%.

First: O=C(c1ccccc1F)N1CCc2ccccc21
Second: O=C(O)c1cnn(-c2ccccc2)c1-n1cccc1
The “hERG current change (%, negative = inhibition) at 10uM” value of the first is lower: -7.14% for the first, 9% for the second.

Compared with COc1ccc(/C=N/OCC(=O)NC(c2ccccc2)c2ccccc2)c(OC)c1, COc1ccccc1CCNC(=O)CSc1nc(-c2ccco2)cc(C(F)(F)F)n1 is higher in “hERG current change (%, negative = inhibition) at 10uM” value: -35.1% for the first, 27.1% for the second.

First: CCc1nnc(NC(=O)CSc2nnc(CNc3cccc(C)c3)n2-c2ccccc2)s1
Second: CCc1nnc(NC(=O)CSc2nnc(CNc3cccc(Cl)c3)n2CC)s1
The “hERG current change (%, negative = inhibition) at 10uM” value of the first is higher: 3.35% for the first, -59.6% for the second.

First: CCn1c(CCNC(=O)c2cccs2)nnc1SCC(=O)NC1CCCCC1
Second: CCn1c(CCNC(=O)c2cccs2)nnc1SCC(=O)Nc1ccc(Cl)cc1
The “hERG current change (%, negative = inhibition) at 10uM” value of the first is higher: 0.651% for the first, -49.7% for the second.

First: CCC(C)(C)C1CCC(=NNC(=O)c2ccoc2C)CC1 (stereo not drawn)
Second: Cc1ccc(-n2ncc(C(=O)O)c2C2CCN(C(=O)OC(C)(C)C)CC2)cc1
The “hERG current change (%, negative = inhibition) at 10uM” value of the first is higher: 6.38% for the first, -3.86% for the second.

Going from CSc1nc(-c2ccccc2)nc(N2CCCC2)c1C(C)=O to CC(C)(C)OC(=O)N1CCC(c2c(C(=O)O)cnn2-c2ccccc2)CC1, the “hERG current change (%, negative = inhibition) at 10uM” value rises from -10.8% to 11%.

Going from CCCn1c(CN2CCN(c3cccc(Cl)c3)CC2)nc2c1c(=O)n(C)c(=O)n2C to CCCCn1c(CN2CCN(c3cccc(Cl)c3)CC2)nc2c1c(=O)n(C)c(=O)n2C, the “hERG current change (%, negative = inhibition) at 10uM” value rises from -63.6% to -56.3%.

Compared with CC(C)CCn1c(CN2CCN(c3cccc(Cl)c3)CC2)nc2c1c(=O)n(C)c(=O)n2C, CCCCCn1c(CN2CCN(c3cccc(Cl)c3)CC2)nc2c1c(=O)n(C)c(=O)n2C is lower in “hERG current change (%, negative = inhibition) at 10uM” value: -5.6% for the first, -35.3% for the second.

Going from CCCCn1c(CN2CCN(c3ccccc3)CC2)nc2c1c(=O)n(C)c(=O)n2C to COc1ccc(-c2c3c(=O)n(C)c(=O)n(C)c3cn2Cc2cccnc2)cc1, the “hERG current change (%, negative = inhibition) at 10uM” value rises from -45.7% to 4.55%.

First: COc1cc(/C=N/Nc2nc(=O)[nH]nc2C)ccc1O
Second: CCCCn1c(-c2csc(CCC)c2)n[nH]c1=S
The “hERG current change (%, negative = inhibition) at 10uM” value of the first is lower: 4.93% for the first, 14.8% for the second.

Compared with CSc1ccccc1NC(=O)CN(C)C(=O)c1ccc2c(c1)OCCO2, N#C/C(=C\c1ccc(-c2cccc([N+](=O)[O-])c2)o1)C(=O)N1CCOCC1 is lower in “hERG current change (%, negative = inhibition) at 10uM” value: 5.66% for the first, -6.75% for the second.

Going from O=C(CN1CCOCC1)OCCCc1ccccc1 to O=C(c1cnn(-c2ccccc2)c1-n1cccc1)N1CCN(C2CCCCC2)CC1, the “hERG current change (%, negative = inhibition) at 10uM” value falls from 9.77% to -67.2%.

First: Cc1ccc(-n2ncc(C(=O)N3CCN(C(=O)c4ccco4)CC3)c2C2CCN(C(=O)OC(C)(C)C)CC2)cc1C
Second: CC(C)(C)OC(=O)N1CCC(c2c(C(=O)N3CCN(C(=O)c4ccco4)CC3)cnn2-c2cccc(Cl)c2)CC1
The “hERG current change (%, negative = inhibition) at 10uM” value of the first is higher: 0.366% for the first, -65.6% for the second.

Compared with CC(C)(C)OC(=O)N1CCC(c2c(C(=O)N3CCN(C(=O)c4ccco4)CC3)cnn2-c2ccc(F)cc2)CC1, CC(C)(C)OC(=O)N1CCC(c2c(C(=O)N3CCN(C(=O)c4ccco4)CC3)cnn2-c2ccc(F)cc2F)CC1 is lower in “hERG current change (%, negative = inhibition) at 10uM” value: -14.8% for the first, -19.6% for the second.

Compared with CC(C)(C)OC(=O)N1CCC(c2c(C(=O)N3CCN(C4CCCCC4)CC3)cnn2-c2ccc(F)cc2)CC1, CC(C)(C)OC(=O)N1CCC(c2c(C(=O)N3CCN(C4CCCCC4)CC3)cnn2-c2ccccc2)CC1 is higher in “hERG current change (%, negative = inhibition) at 10uM” value: -55.5% for the first, -54.7% for the second.

First: O=C(c1cnn2ccccc12)N1CCN(C2CCCCC2)CC1
Second: CC(C)(C)OC(=O)N1CCC(c2c(C(=O)NC3CC3)cnn2-c2ccccc2)CC1
The “hERG current change (%, negative = inhibition) at 10uM” value of the first is higher: -9.39% for the first, -22.9% for the second.

First: O=C(COC(=O)C1CCN(c2ccc(C(F)(F)F)cn2)CC1)Nc1ccc(F)cc1[N+](=O)[O-]
Second: CC1CCC2(CC1)NC(=O)N(Cc1cccc(C(F)(F)F)c1)C2=O (stereo not drawn)
The “hERG current change (%, negative = inhibition) at 10uM” value of the first is higher: 13% for the first, 12.9% for the second.
